Measured values as given in PubChem BioAssay AID1159580 (chemical genetic matrix, 2015).
Values joined by “and” are separate entries in the source; they are usually repeats but may differ in a detail not shown here. Identical values can stand only once. Out of some 5,500 compounds screened, about 2,000 (36%) were called active. Not shown: some 18% with an inconclusive outcome. No stated cut-off is given here; in the data, active means normalized growth mostly below about 0.91 (no sharp cut-off); inconclusive means no clear call, values can overlap the other calls; inactive means mostly above about 0.92. The list shows a part of the results.

Experiment: chemical genetic growth profiling, strain panel (AID 1159580);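 further: tested at 20 µM; growth read once vehicle control cultures reached saturation at 30 °C; 1 = growth at the plate median or of vehicle wells; lower values mean less growth of the strain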
Conditions: growth OD

Measured: normalized growth

COc1ccc(C(=O)O)c(O)c1OC
inactive: S. cerevisiae deletion strains, locus YAL013W, strain DEP1, active compounds read low 1.05 | S. cerevisiae deletion strains, locus YBR021W, strain FUR4, active compounds read low 1.03 | S. cerevisiae deletion strains, locus YBR229C, strain ROT2, active compounds read low 1.02 | S. cerevisiae deletion strains, locus YCL029C, strain bik1, active compounds read low 0.992 | S. cerevisiae deletion strains, locus YDL035C, strain GPR1, active compounds read low 1.04 | S. cerevisiae deletion strains, locus YDL074C, strain BRE1, active compounds read low 1.04 | S. cerevisiae deletion strains, locus YDL101C, strain DUN1, active compounds read low 1.01 | S. cerevisiae deletion strains, locus YDL134C, strain PPH21, active compounds read low 1.02 | S. cerevisiae deletion strains, locus YDL185W, strain tfp1, active compounds read low 0.999 | S. cerevisiae deletion strains, locus YDL192W, strain arf1, active compounds read low 0.984 | S. cerevisiae deletion strains, locus YDR101C, strain arx1, active compounds read low 0.985 | S. cerevisiae deletion strains, locus YDR150W, strain NUM1, active compounds read low 1.01 | S. cerevisiae deletion strains, locus YDR162C, strain NBP2, active compounds read low 1.03 | S. cerevisiae deletion strains, locus YDR318W, strain mcm21, active compounds read low 0.988 | S. cerevisiae deletion strains, locus YDR388W, active compounds read low 0.988 | S. cerevisiae deletion strains, locus YDR502C, strain sam2, active compounds read low 0.994 | S. cerevisiae deletion strains, locus YEL061C, strain CIN8, active compounds read low 1.01 | S. cerevisiae deletion strains, locus YER110C, active compounds read low 0.987 | S. cerevisiae deletion strains, locus YER155C, strain BEM2, active compounds read low 1.01 | S. cerevisiae deletion strains, locus YER167W, strain BCK2, active compounds read low 1.02 | S. cerevisiae deletion strains, locus YGL078C, strain dbp3, active compounds read low 0.999 | S. cerevisiae deletion strains, locus YGL086W, strain mad1, active compounds read low 0.994 | S. cerevisiae deletion strains, locus YGL248W, strain PDE1, active compounds read low 1.02 | S. cerevisiae deletion strains, locus YGR078C, strain PAC10, active compounds read low 1.04 | S. cerevisiae deletion strains, locus YGR135W, strain pre9, active compounds read low 1 | S. cerevisiae deletion strains, locus YGR252W, strain gcn5, active compounds read low 1.06 | S. cerevisiae deletion strains, locus YHR030C, strain SLT2, active compounds read low 1.01 and 1 | S. cerevisiae deletion strains, locus YHR079C, strain IRE1 (second series), active compounds read low 0.986 | S. cerevisiae deletion strains, locus YHR079C, strain IRE1, active compounds read low 0.996 | S. cerevisiae deletion strains, locus YHR094C, strain hxt1, active compounds read low 0.987 | S. cerevisiae deletion strains, locus YHR129C, strain ARP1, active compounds read low 1.01 | S. cerevisiae deletion strains, locus YHR200W, strain rpn10, active compounds read low 0.997 | S. cerevisiae deletion strains, locus YIL066C, strain RNR3, active compounds read low 1.03 | S. cerevisiae deletion strains, locus YIL073C, strain SPO22, active compounds read low 1.02 | S. cerevisiae deletion strains, locus YIL125W, strain kgd1, active compounds read low 0.988 | S. cerevisiae deletion strains, locus YIR030C, strain dcg1, active compounds read low 0.996 | S. cerevisiae deletion strains, locus YJL095W, strain BCK1, active compounds read low 1.04 and 1.01 | S. cerevisiae deletion strains, locus YJL134W, strain LCB3, active compounds read low 1.01 | S. cerevisiae deletion strains, locus YJL168C, strain set2, active compounds read low 0.997 | S. cerevisiae deletion strains, locus YJL187C, strain SWE1 (second series), active compounds read low 1.01 | S. cerevisiae deletion strains, locus YJR043C, strain POL32, active compounds read low 1.05 | S. cerevisiae deletion strains, locus YJR066W, strain TOR1, active compounds read low 0.938 | S. cerevisiae deletion strains, locus YKL009W, strain mrt4, active compounds read low 1.01 | S. cerevisiae deletion strains, locus YKL068W, active compounds read low 0.989 | S. cerevisiae deletion strains, locus YKL085W, strain MDH1 (second series), active compounds read low 0.996 | S. cerevisiae deletion strains, locus YKL085W, strain MDH1, active compounds read low 0.996 | S. cerevisiae deletion strains, locus YKL190W, strain CNB1, active compounds read low 1.01 | S. cerevisiae deletion strains, locus YKR001C, strain vps1, active compounds read low 0.97 | S. cerevisiae deletion strains, locus YLR039C, strain RIC1, active compounds read low 1.09 | S. cerevisiae deletion strains, locus YLR058C, strain SHM2, active compounds read low 1.01 | S. cerevisiae deletion strains, locus YLR102C, strain apc9, active compounds read low 0.996 | S. cerevisiae deletion strains, locus YLR113W, strain HOG1, active compounds read low 1 | S. cerevisiae deletion strains, locus YLR262C, strain YPT6, active compounds read low 1.12 | S. cerevisiae deletion strains, locus YLR268W, strain sec22, active compounds read low 0.996 | S. cerevisiae deletion strains, locus YLR330W, strain CHS5, active compounds read low 1.01 | S. cerevisiae deletion strains, locus YLR342W, strain FKS1 (second series), active compounds read low 1.01 | S. cerevisiae deletion strains, locus YLR371W, strain rom2, active compounds read low 0.981 | S. cerevisiae deletion strains, locus YLR418C, strain cdc73, active compounds read low 1.04 | S. cerevisiae deletion strains, locus YML016C, strain PPZ1, active compounds read low 1.01 | S. cerevisiae deletion strains, locus YML032C, strain rad52, active compounds read low 1 | S. cerevisiae deletion strains, locus YML124C, strain tub3, active compounds read low 0.997 | S. cerevisiae deletion strains, locus YMR078C, strain ctf18, active compounds read low 0.998 | S. cerevisiae deletion strains, locus YMR223W, strain ubp8, active compounds read low 0.996 | S. cerevisiae deletion strains, locus YMR307W, strain GAS1, active compounds read low 1.22 | S. cerevisiae deletion strains, locus YNL067W, strain RPL9B, active compounds read low 1.02 | S. cerevisiae deletion strains, locus YNL128W, strain TEP1, active compounds read low 1.01 | S. cerevisiae deletion strains, locus YNL153C, strain GIM3, active compounds read low 1.01 | S. cerevisiae deletion strains, locus YNL183C, strain NPR1, active compounds read low 0.938 | S. cerevisiae deletion strains, locus YNL233W, strain BNI4, active compounds read low 1.02 | S. cerevisiae deletion strains, locus YNL250W, strain rad50, active compounds read low 0.991 | S. cerevisiae deletion strains, locus YNL271C, strain bni1, active compounds read low 0.995 | S. cerevisiae deletion strains, locus YNL298W, strain CLA4, active compounds read low 1.01 | S. cerevisiae deletion strains, locus YNL307C, strain MCK1, active compounds read low 0.988 | S. cerevisiae deletion strains, locus YNR052C, strain pop2, active compounds read low 0.981 | S. cerevisiae deletion strains, locus YOL012C, strain htz1 0.918 | S. cerevisiae deletion strains, locus YOL147C, strain pex11, active compounds read low 0.988 | S. cerevisiae deletion strains, locus YOR061W, strain CKA2, active compounds read low 1.01 | S. cerevisiae deletion strains, locus YOR069W, strain VPS5, active compounds read low 1.01 | S. cerevisiae deletion strains, locus YOR136W, strain idh2, active compounds read low 0.991 | S. cerevisiae deletion strains, locus YOR144C, strain elg1, active compounds read low 0.991 | S. cerevisiae deletion strains, locus YOR184W, strain ser1, active compounds read low 0.998 | S. cerevisiae deletion strains, locus YOR231W, strain MKK1, active compounds read low 1 | S. cerevisiae deletion strains, locus YOR316C, strain cot1, active compounds read low 0.992 | S. cerevisiae deletion strains, locus YPL256C, strain CLN2, active compounds read low 1.02 | S. cerevisiae deletion strains, locus YPR119W, strain clb2, active compounds read low 0.993 | S. cerevisiae deletion strains, locus YPR141C, strain kar3, active compounds read low 0.989 | S. cerevisiae deletion strains, locus YPR163C, strain tif3, active compounds read low 0.984 | S. cerevisiae deletion strains, locus YPR167C, strain met16, active compounds read low 0.99 | S. cerevisiae deletion strains, strain wtn01, active compounds read low 0.983 | S. cerevisiae strains, strain wild type, active compounds read low 1.01
